# Bioassay records as filed in PubChem BioAssay.
# ALR inh – blocks human ALR sulfhydryl oxidase activity | inhibition, % (no concentration beside the values) | purified ALR, DTT oxidation, H2O2 HRP-luminol luminescence | 290,000 compounds, 3.8% hits | P55789;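 active means mean replicate inhibition above about 79%, with every replicate also reaching it, limit read from the data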
# Target sequence (P55789 whole entry, looked up): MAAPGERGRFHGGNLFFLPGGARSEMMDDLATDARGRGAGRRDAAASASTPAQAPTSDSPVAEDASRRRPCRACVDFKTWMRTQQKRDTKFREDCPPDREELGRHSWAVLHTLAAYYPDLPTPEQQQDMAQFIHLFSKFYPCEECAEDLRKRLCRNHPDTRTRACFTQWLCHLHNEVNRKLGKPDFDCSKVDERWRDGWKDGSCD
# AI-2 QS modul – modulates the Vibrio harveyi AI-2 quorum sensing system. 300,000 compounds, 0.4% hits. activity change, % at 7.5 µM. Vibrio harveyi JMH597 AI-2 luminescence/OD600 ratio, 9 h; active compounds read low; strain lacks LuxN and CqsS sensors; 0 = neutral-control median; in the data active means activity change below about -75%, passing the limit was not always enough;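 further: luminescence divided by OD600 gain over 9 h not by final OD600 alone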
# Mot1-301 SUMO – inhibitors of SUMOylation pathway: yeast Mot1-301 growth rescue | S. cerevisiae Mot1-301 growth rescue, ATP luminescence, 38.5C; percent above DMSO median, 100 means doubled | growth rescue, % at 18.8 µM | 320,000 compounds, 1% hits | AID 2716;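 active means every valid replicate shows activation above 250% relative to neutral control wells; inactive means the rest, any valid replicate at or below 250%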;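 further: OY570 slx delta 5 strain wells were the positive control but not used for scaling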
# HIF act – HIF pathway transcriptional activation; activation, % at 7.5 µM (by protocol); 300,000 compounds, 0.32% hits; U2OS HRE-luciferase reporter, luminescence; normalized: DMSO 0%, desferrioxamine 100%;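 active means mean activation of at least 10% of the iron chelator positive control signal, with at least half of replicates also reaching 10%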
# An asterisk follows results filed as active; i = inactive; ? = inconclusive; . = no result shown. Sampled rows, rich in hits. Any-hit rate of the full collection: about 4.8%.
SMILES,ALR inh,AI-2 QS modul,Mot1-301 SUMO,HIF act
N#C/C(=N\Nc1c(Cl)cccc1Cl)C(=O)NN,98.1*,20.2,-16.6,-0.9
CC(=O)c1ccc(-n2ccc(=O)cc2)cc1,-6.2,26.6,2.8,-4.7
COC(=O)c1ccc(C2c3[nH]c4ccccc4c3C[C@H]3C(=O)N(C)CC(=O)N23)cc1 (some centres not stated),-4.0,-1.4,-15.0,-1.0
CN1C(=O)N(CC(=O)Nc2sccc2C(N)=O)C(=O)C12CCCCC2,19.8,.,-0.1,.
Cc1ccc(S(=O)(=O)Nc2cc(C)c(O)cc2C)cc1,98.2*,22.6,11.7,-0.4
CC(=O)Cn1cnc2c(cnn2-c2ccc(C)c(C)c2)c1=O,8.4,32.3,1.3,-8.4
O=C(C1CCCC1)N1CCN=C1SCc1cccc([N+](=O)[O-])c1,99.2*,27.4,16.6,1.2
CCCC(=O)NC(c1cccs1)c1cc(Cl)c2cccnc2c1O (configuration not stated),-2.3,-9.3,-4.8,28.7*
CCOc1ccc(CCNC(=O)CS(=O)(=O)Cc2nc(-c3ccc(OC)cc3)oc2C)cc1,71.6,7.7,27.7,-0.3
Cc1c([C@H]2[C@@H](CC#N)C2(C)C)c2ccccc2n1C,97.1*,21.9,209.9,-0.1
CN(C)C(=O)c1ccc(NC(=O)c2cccc(S(=O)(=O)N3CCCc4ccccc43)c2)cc1,98.4*,-0.9,0.7,-0.5
CN(C)c1ccc(C(=O)N2CCCC(N3CCN(Cc4ccc5c(c4)OCO5)CC3)C2)cc1 (configuration not stated),97.5*,29.2,0.4,-0.5
Cc1cc([N+](=O)[O-])nn1Cc1ccc(C(=O)N/N=C/c2ccc(O)cc2O)cc1,13.6,14.5,-6.3,21.1*
CCOC(=O)N1CCN(C(=O)CSc2nc(=O)n3ccc(C)cc3n2)CC1,.,16.8,.,0.1
CC(C)C(NC(=O)c1ccc(C(C)(C)C)cc1)C(=O)NCC(c1ccccc1)N(C)C (configuration not stated),-11.3,3.8,-1.2,0.2
N=C(N)SCc1ccccc1Cl,99.5*,11.3,88.4,0.7
CCN(CC)c1ccc(/C=C2\NC(=O)NC2=O)cc1,98.9*,22.5,-20.9,2.6
COc1ccc(/C=N\NC(=O)C2COc3ccccc3O2)cc1O (configuration not stated),98.6*,17.1,154.7,2.4
CN(C)c1ccc(/C(=N\O)C(F)(F)F)cc1,97.5*,-13.5,-3.9,-0.1
Cc1cc(SC#N)cc(C)c1NC(=O)CCl,?,-30.9,103.8,1.2
CCCCCCNC1=NCCS1,1.7,12.2,719.7*,-0.3
CC(=O)Nc1ccc(SCC(=O)c2cc(C)n(-c3ccccc3)c2C)cc1,98.9*,49.3,3.6,-2.9
CCN(C(=S)NC(=O)c1ccco1)c1cccc2ccccc12,.,.,3.6,.
CC(=O)Nc1ccc(NC(=O)CSc2nnc(C)c(=O)[nH]2)cc1,98.3*,17.1,4.6,-0.2
COc1cc(/C=C2\SC(=S)N(C(C(=O)O)c3ccccc3)C2=O)ccc1O (configuration not stated),.,8.4,-4.5,-0.3
SMILES,ALR inh,AI-2 QS modul,Mot1-301 SUMO,HIF act
COc1ccc(OC)c(NC(=O)CCCCCn2nnc3ccccc3c2=O)c1,6.6,8.6,8.9,0.4
COCC(C)NC(=O)c1nn(Cc2ccccc2)c(=O)c2ccccc12 (configuration not stated),-0.7,31.3,-21.2,-0.3
CCC/C(O)=C1\C(=O)CC(C)(C)CC1=Nc1ccccc1O,87.2*,7.8,402.9,-1.7
CCOC(=O)Cn1nc(NC(=O)COc2ccc(F)cc2)cc1C,-7.1,20.0,1.1,-0.4
O=S(=O)([N-]c1nc2ccccc2nc1-[n+]1ccccc1)c1ccccc1,-0.5,0.6,-4.1,-0.4
CCOc1cccc(CN2CCCC(C(=O)Nc3ccc(-c4ccn[nH]4)cc3)C2)c1O (configuration not stated),80.4*,22.6,52.6,0.3
Cn1c(SCc2ccc([N+](=O)[O-])cc2)nc2c(c1=O)SCC2,98.5*,22.2,-20.5,-0.3
CCCCNC(=O)CCc1nc2cccnc2n1Cc1ccccc1,2.3,0.8,-15.6,-4.7
CCC(=O)Nc1sc2c(c1C#N)CCC2,14.3,15.2,5.2,-0.1
CCOc1cc(/C=C/C(=O)N(CC)CC(=O)NCc2cccs2)cc(Cl)c1OC,-22.7,23.3,-4.7,0.3
Cc1cc(NC(=O)C2CC(=O)N(c3cccc(Cl)c3)C2)no1 (configuration not stated),0.0,-7.5,-4.2,0.1
COc1cc2ccc(=O)oc2cc1O,97.9*,.,-3.3,.
CN(C)CCCNC(=O)c1cc(C(=O)c2ccccc2)c[nH]1,.,11.8,-15.2,-0.2
